Hit rate of the full screen: of about 400,000 compounds, about 2,100 (0.53%) were called active. About 14% were inconclusive and are not listed. The rule behind the calls is not given here. What follows is part of a selection rich in actives, with near analogues and random picks from the rest.

Ataxin-2 (Homo sapiens), sequence (Q99700 whole entry): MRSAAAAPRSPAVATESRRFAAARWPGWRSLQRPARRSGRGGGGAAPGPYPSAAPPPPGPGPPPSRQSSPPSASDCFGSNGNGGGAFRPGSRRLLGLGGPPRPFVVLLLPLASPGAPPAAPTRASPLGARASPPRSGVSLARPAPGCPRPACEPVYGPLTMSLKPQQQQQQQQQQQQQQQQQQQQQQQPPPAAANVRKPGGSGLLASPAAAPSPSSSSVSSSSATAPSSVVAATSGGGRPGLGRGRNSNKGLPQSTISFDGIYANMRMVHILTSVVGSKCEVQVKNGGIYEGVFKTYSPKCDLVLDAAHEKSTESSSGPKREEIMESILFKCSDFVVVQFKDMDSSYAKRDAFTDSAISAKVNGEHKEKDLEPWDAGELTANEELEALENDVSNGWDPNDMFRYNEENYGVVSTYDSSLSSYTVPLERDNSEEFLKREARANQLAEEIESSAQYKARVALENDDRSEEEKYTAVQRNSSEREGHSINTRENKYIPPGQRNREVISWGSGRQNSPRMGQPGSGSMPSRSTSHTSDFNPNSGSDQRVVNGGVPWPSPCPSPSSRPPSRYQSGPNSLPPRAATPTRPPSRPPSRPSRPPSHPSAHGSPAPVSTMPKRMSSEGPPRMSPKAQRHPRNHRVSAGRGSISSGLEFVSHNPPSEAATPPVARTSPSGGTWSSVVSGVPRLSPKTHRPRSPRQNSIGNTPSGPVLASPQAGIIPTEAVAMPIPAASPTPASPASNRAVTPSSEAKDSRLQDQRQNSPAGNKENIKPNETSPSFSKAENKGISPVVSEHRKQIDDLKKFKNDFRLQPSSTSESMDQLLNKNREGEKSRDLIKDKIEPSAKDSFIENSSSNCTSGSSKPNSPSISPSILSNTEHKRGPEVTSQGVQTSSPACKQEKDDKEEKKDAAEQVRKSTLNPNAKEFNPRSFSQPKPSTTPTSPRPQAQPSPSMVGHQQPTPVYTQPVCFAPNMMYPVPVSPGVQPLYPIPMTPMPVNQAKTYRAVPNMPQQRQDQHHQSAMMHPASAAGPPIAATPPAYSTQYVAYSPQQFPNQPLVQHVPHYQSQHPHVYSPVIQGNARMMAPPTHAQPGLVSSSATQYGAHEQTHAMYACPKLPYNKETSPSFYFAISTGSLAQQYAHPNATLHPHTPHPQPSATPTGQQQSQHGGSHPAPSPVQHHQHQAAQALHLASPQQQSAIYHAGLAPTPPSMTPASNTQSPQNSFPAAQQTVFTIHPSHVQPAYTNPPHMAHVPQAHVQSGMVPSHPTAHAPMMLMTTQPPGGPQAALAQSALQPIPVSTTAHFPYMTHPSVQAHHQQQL

The test addresses Ataxin-2 (Homo sapiens) (UniProt Q99700). Description: qHTS for Inhibitors of ATXN expression. The test is classed as functional. Background: Quantitative high-throughput screening tests each substance at several concentrations.
`COc1ccc(/C=N/N(C)C2=NS(=O)(=O)c3ccccc32)cc1`: the Potency result is “inactive”.

Take `CCOCCn1c(CN2CCCC(C)C2)nc2c1c(=O)n(C)c(=O)n2C` (configuration not stated): the Potency entry is “inactive”.

For `CCCCC[C@H](O)/C=C/C1C(=O)C=C[C@H]1C/C=C\CCCC(=O)OC` (some centres not stated), the Potency was 35.5 µM (active).

With `Cc1ccc(O)c(-c2cc(-c3ccccc3[N+](=O)[O-])[nH]n2)c1`, the Potency was 8.91 µM (active).

`O=C(CCN1CCOCC1)N/N=C/c1cc(Br)cc(Br)c1O`: the Potency result is “inactive”.

For `COc1cc(/C=N/Nc2nc(-c3ccc(S(=O)(=O)N(C)C)cc3)cs2)ccc1O`, the Potency was 35.5 µM (active).

With `CCCCN1C(C(=O)Nc2ncccn2)=C(O)c2ccccc2S1(=O)=O`, the Potency result was “inactive”.

With `Cc1ccc(Sc2ccc(NC(=O)CCl)cc2)c(C)c1`, the Potency was 39.8 µM (active).

For `O=[N+]([O-])c1ccc(/C=N/Nc2ncc(-c3ccccc3)cn2)cc1`, the Potency result was “inactive”.

In the case of `CC(C)(C)[S+]([O-])N1Cc2cc(C(=O)NCc3ccc(Oc4ccccc4)cc3)nc(-c3cccc(-c4cc5ccccc5o4)c3)c2[C@H]1CCO` (some centres not stated), the Potency was 35.5 µM (active).

`Cc1ccc(S(=O)(=O)N2CCN(C(S)=NCc3ccc4c(c3)OCO4)CC2)cc1`: the Potency entry is “inactive”.

As to `CC(=O)c1ccc(NC(=O)COC(=O)C2CC3C=CC2C3)cc1` (configuration not stated), the Potency result is “inactive”.

As for `CC(C)NC(=O)Cn1cc(C(=O)C2CC2)c2ccccc21`, the Potency entry was “inactive”.

Consider `CCOC(=O)c1c(NC(=O)c2ccc(S(=O)(=O)N3CCCC(C)C3)cc2)sc2c1CCN(C(C)C)C2` (configuration not stated), for which the Potency result is “inactive”.

In the case of `CCc1cc(=O)oc2c(CN3CCCC3)c(O)c(Cl)cc12`, the Potency entry was “inactive”.

For `Cn1c(=O)c2nc(NCc3ccccc3)cnc2n(C)c1=O`, the Potency result was “inactive”.

`Cc1cc(=O)oc2c3c(ccc12)OCN(Cc1ccc(Cl)cc1)C3`: the Potency entry was “inactive”.

For `CC(=O)Nc1ccc(NC2=C(Cl)C(=O)c3ccccc3C2=O)cc1`, the Potency is 28.2 µM (active).

For the compound `Cc1ccc(-c2nc3ccccc3c(=O)o2)cc1`, the Potency result is “inactive”.

Turning to `CCOC(=O)c1ccc(N2C(=O)c3[nH]nc(-c4ccc(OC)cc4)c3C2c2cccc(O)c2)cc1` (configuration not stated), the Potency was 31.6 µM (active).

Turning to `COc1cccc(-c2ccc3c(N)c(C(=O)c4ccc(F)cc4)sc3n2)c1`, the Potency entry is “inactive”.

For the compound `O=C(c1nc2n(n1)C(c1ccc(Cl)cc1)C=C(c1ccccc1)N2)N1CCOCC1` (configuration not stated), the Potency result is “inactive”.

On to `O=C(N[C@@H](Cc1ccccc1)C(=O)OCc1ccccc1)c1ccco1`, for which the Potency entry was “inactive”.

Regarding `OCCN(Cc1ccccc1)C(S)=Nc1ccc(F)cc1`, the Potency entry is “inactive”.

With `Oc1cccc(Nc2c3ccccc3nc3ccccc23)c1`, the Potency result was “inactive”.

Turning to `NS(=O)(=O)c1ccc(CNC(=O)/C=C/c2ccco2)cc1`, the Potency result was “inactive”.

For the compound `c1cncc(-c2nc(N3CCOCC3)c3c4c(sc3n2)CCC4)c1`, the Potency result was “inactive”.

Take `Cc1cc(C(F)(F)F)c2c(N)c(C(=O)Nc3cc(C)on3)sc2n1`: the Potency result was “inactive”.

For `CCOC(=O)Cc1c(C)c2c(O)cc(O)cc2oc1=O`, the Potency entry is “inactive”.

As to `CN(CC(=O)Nc1ccccc1Cl)C1CCS(=O)(=O)C1` (configuration not stated), the Potency result was “inactive”.

On to `O=C(Cn1cnc2ccccc21)N1CCN(S(=O)(=O)c2ccccc2)CC1`, for which the Potency entry is “inactive”.

`O=C(O)CSCC(=O)NCc1c(Cl)cccc1Oc1ccccc1`: the Potency entry was “inactive”.

Take `CCCCn1nc(NC(=O)c2cccs2)c2cc3cc(OC)ccc3nc21`: the Potency entry was “inactive”.

`COc1ccc(-c2nc(CSCC(=O)N3CCN(c4cccc(C)c4)C(C)C3)c(C)o2)cc1OC` (configuration not stated): the Potency was 18.9 µM (active).

As for `COc1ccc(C2CC(c3ccccc3C(F)(F)F)=NN2c2ccc(S(N)(=O)=O)cc2)cc1` (configuration not stated), the Potency result is “inactive”.

Consider `Cc1ccc(-c2nnc(Nc3ccc4c(c3)OCO4)c3ccccc23)cc1S(=O)(=O)NC(C)C`, for which the Potency result is “inactive”.

Turning to `COc1ccc(/C=N/NC(=O)c2c(C)nc3ccc(Cl)cn23)cc1OC`, the Potency entry is “inactive”.

With `Cc1cccc(N=C(S)N2CCC(C(N)=O)(N3CCCCC3)CC2)c1C`, the Potency entry is “inactive”.

Regarding `Nc1c(C(=O)N/N=C/c2cccnc2)oc2nc(-c3ccccc3)cc(-c3ccco3)c12`, the Potency entry is “inactive”.

`CC(=O)NNC(=O)c1sc(=S)n2c1[nH]c(=O)c1sccc12`: the Potency entry is “inactive”.

On to `O=c1oc2ccccc2cc1-c1nc(-c2cccs2)cs1`, for which the Potency result is “inactive”.

As for `O=C1OCc2ccc(NS(=O)(=O)c3ccc(C(F)(F)F)cc3)cc21`, the Potency entry is “inactive”.

For `Cc1cc(/C=c2\sc3nc4ccccc4n3c2=O)c(C)n1-c1ccc(C(=O)O)cc1`, the Potency entry was “inactive”.

Consider `C[C@H](CO)N1C[C@H](C)[C@@H](CN(C)S(=O)(=O)c2ccc(F)cc2)Oc2c(NC(=O)Nc3ccc(C(F)(F)F)cc3)cccc2C1=O`, for which the Potency was 35.5 µM (active).

On to `COc1cc(Nc2ccccn2)cc(C(=O)Nc2cccc(C(F)(F)F)c2)c1`, for which the Potency was 28.2 µM (active).

Regarding `CNC[C@@H](CC1CCCCC1)NC[C@H](CC(C)C)NCCc1cccc(C(F)(F)F)c1`, the Potency was 15.8 µM (active).

On to `CN(C)S(=O)(=O)c1cccc(NC(=O)Cn2cc(C(F)(F)F)cc(Cl)c2=O)c1`, for which the Potency entry is “inactive”.

On to `O=C(C=Cc1ccccc1F)c1ccccc1`, for which the Potency was 31.6 µM (active).

`CCSc1nnc(NC(=O)c2ccc3ccccc3n2)s1`: the Potency was 35.5 µM (active).

For `Cc1ccc2nc3c(cc(C(=O)NC4CCCC4)c(=N)n3C(C)C)c(=O)n2c1`, the Potency result is “inactive”.

Turning to `O=C(Nc1ccc[n+](-c2nc3ccccc3nc2[N-]S(=O)(=O)c2ccccc2)c1)c1ccc(Cl)cc1`, the Potency is 11.2 µM (active).

Consider `Cc1ccc(Cc2c(-c3ccccc3)nc3cc(C)ccn23)cc1`, for which the Potency was 22.4 µM (active).

Consider `COc1cccc(C2C3=C(O)CC(C)(C)CC3=Nc3cc(OC)c(OC)cc32)c1` (configuration not stated), for which the Potency result is “inactive”.

As for `O=C(NC(c1ccc(Cl)cc1)c1cccnc1)C1CCN(CCOc2ccc(Cl)cc2Cl)CC1` (configuration not stated), the Potency is 39.8 µM (active).

As for `CCN(CC)c1ccc(C(=O)OCC(=O)N(C(C)C)C(C)C)cc1`, the Potency result is “inactive”.

Turning to `CN(C)CC(C(=O)c1ccccc1)c1ccccc1` (configuration not stated), the Potency was 20 µM (active).

As to `CCn1c(=O)c(C(=O)NCc2ccc3c(c2)OCO3)c(O)c2ccccc21`, the Potency entry was “inactive”.

On to `CSc1ccccc1NC(=O)c1cc(C2CC2)on1`, for which the Potency result was “inactive”.

As for `C=CCN1C(=O)c2cccc3c(N4CCCCC4)ccc(c23)C1=O`, the Potency entry was “inactive”.

For `CCCCCCCCN1C(=O)[C@H](CC(=O)NCc2cccs2)C[C@@]2(C(=O)OCC)CCCC=C12`, the Potency was 39.8 µM (active).

Turning to `COc1ccc(C2C=C(c3ccccc3)Nc3nnnn32)cc1` (configuration not stated), the Potency entry was “inactive”.

On to `COc1ccc([C@@H](C)NC(=O)CCc2nnc(-c3cc(C)on3)o2)cc1`, for which the Potency result was “inactive”.

With `CC1=[N+](C)c2c(ccc3cccnc23)C1(C)C`, the Potency result was “inactive”.

With `Cc1ccc(S(=O)(=O)N2CCCN(C(=O)c3ccc(-n4cccn4)cc3)CC2)cc1`, the Potency result was “inactive”.

`Cc1cc(C)c2cc(CN(Cc3nnnn3C3CCCCC3)CC3CCCO3)c(O)nc2c1` (configuration not stated): the Potency is 22.4 µM (active).

As for `Cc1ccc(S(=O)(=O)NC(C(=O)Oc2ccc3c(C)c(Cl)c(=O)oc3c2)c2ccccc2)cc1` (configuration not stated), the Potency result was “inactive”.

Regarding `CCN(CC)C(=O)[C@H]1CC(CC(=O)NCC23C[C@H]4C[C@@H](C2)C[C@@H](C3)C4)C(=O)N2CCc3c([nH]c4ccccc34)[C@]12C` (some centres not stated), the Potency was 39.8 µM (active).

With `COCc1cc(=O)oc2cc(NS(=O)(=O)c3ccc(C)cc3)ccc12`, the Potency entry is “inactive”.

With `N#Cc1ccc(CN2CCN(C(=O)c3cc(Cl)c4c(c3)OCCO4)CC2)cc1`, the Potency result is “inactive”.

Consider `CCOCCCn1c(=N)c(C(=O)NCc2ccccc2)cc2c(=O)n3ccccc3nc21`, for which the Potency result was “inactive”.

For `COc1ccc2nc(N3CCCC3)c(C#N)cc2c1`, the Potency result was “inactive”.

On to `C=CCn1cccc(/C=C/C(=O)c2ccc(C(C)(C)C)cc2)c1=S`, for which the Potency was 35.5 µM (active).

As to `COc1ccccc1[C@@H]1C(c2cccc(Cl)c2)=NN(c2ccccc2)[C@H]1C(=O)N1CCOC1=O`, the Potency result was “inactive”.

Turning to `COc1ccc(C(=O)/C=C/Nc2ccc(S(=O)(=O)Nc3cc(OC)nc(OC)n3)cc2)c(OC)c1`, the Potency entry was “inactive”.

In the case of `CC1CCCc2sc3ncn(N)c(=N)c3c21` (configuration not stated), the Potency result is “inactive”.

Regarding `CSCCC(NC(=O)C1CCCC1)c1nnc2ccccn12` (configuration not stated), the Potency entry is “inactive”.

For the compound `CC(=O)Nc1ccc(/C(C)=N/Nc2nc(N3CCOCC3)nc(N3CCOCC3)n2)cc1`, the Potency result was “inactive”.

Regarding `Cc1cccc(NS(=O)(=O)c2ccc3nc(O)cc(C(=O)OC(C)C(=O)Nc4ccc([N+](=O)[O-])cc4)c3c2)c1` (configuration not stated), the Potency result was “inactive”.

Take `CCOc1ccc(CCN2C(=O)C(=O)N([C@@H](CC(C)C)CN3CCC[C@@H]3CN3C(=O)C(=O)NC[C@@H]3CC(C)C)C[C@@H]2Cc2ccccc2)cc1`: the Potency was 12.6 µM (active).

With `CCN(C(=O)Cc1c(C(=O)O)n(CC)c2ccccc12)c1ccccc1C`, the Potency entry was “inactive”.

In the case of `Cc1ccc(CNC(=O)C2CCN(c3nnc(N4CCCC4=O)s3)CC2)cc1`, the Potency result is “inactive”.

Turning to `CSc1nc(O)c(C(c2ccc(C)cc2)c2c(O)nc(SC)nc2O)c(O)n1`, the Potency entry was “inactive”.

Take `COc1cc(OC)c(NC(C)C(=O)NCc2ccccc2)cc1Cl` (configuration not stated): the Potency result is “inactive”.

For `CCCn1c(=N)n(CC(=O)c2ccc([N+](=O)[O-])cc2)c2ccccc21`, the Potency entry was “inactive”.

Take `COc1ccc(-c2csc(NC(C)c3nc4cc(Cl)c(Cl)cc4n3CCCO)n2)cc1` (configuration not stated): the Potency is 39.8 µM (active).

Consider `COc1cc(C)c2sc3ccccc3c(=O)c2c1NCCN(C)C`, for which the Potency is 44.7 µM (active).

`O=C(NN=C1CCCC1)c1[nH]c2ccc(Cl)cc2c1-c1ccccc1`: the Potency entry is “inactive”.

Take `Cc1cccc(/C=N/c2sc3c(c2C#N)CCN(Cc2ccccc2)C3)c1O`: the Potency entry is “inactive”.

As for `O=C(NCc1ccccc1)c1cc2ccc(O)cc2oc1=O`, the Potency result is “inactive”.

Consider `CN1CCN(/N=C/c2ccc(-c3ccc([N+](=O)[O-])cc3Cl)o2)CC1`, for which the Potency result is “inactive”.

In the case of `CN(C)CCCn1c(N)c(C#N)c2nc3ccccc3nc21`, the Potency result is “inactive”.

`N#Cc1c(C(F)(F)F)cc(-c2ccco2)nc1SCc1ccncc1`: the Potency result is “inactive”.

On to `CN1CCN(c2ccc([N+](=O)[O-])c(-n3nc(-c4ccccc4)c4ccccc4c3=O)c2)CC1`, for which the Potency was 35.5 µM (active).

For `Cc1c(-c2ccccc2)c(=O)oc2c(CN3CCOCC3)c(O)ccc12`, the Potency result was “inactive”.

Turning to `O=C(O)c1ccc(C=C(c2nc3ccccc3s2)c2nc3ccccc3s2)cc1`, the Potency result was “inactive”.

Turning to `COc1ccccc1C(C[N+](=O)[O-])c1c(N)n(C)c(=O)n(C)c1=O` (configuration not stated), the Potency was 14.1 µM (active).

`C/C(=N\NC(=O)c1ccc(CN2CCOCC2)cc1)c1ccc([N+](=O)[O-])cc1`: the Potency entry was “inactive”.
